PrP 5UTR inh: suppresses PrP 5' UTR mRNA reporter expression; cell-based PrP 5' UTR mRNA reporter, plate reader; inhibition, % (test concentration not listed); hit rate 0.35% among 340,000; AID 488862; in the data active = inhibition above about 52%; note: 0 = median of the neutral control wells
PfHsp40 yeast: compounds rescuing yeast from Plasmodium falciparum HSP40 toxicity; hit rate 0.68% among 340,000; growth rescue, % at 12.5 µM; S. cerevisiae expressing PfHsp40, growth rescue, ATP luminescence; in the data active = growth rescue above about 28%, passing the limit was not always enough; inconclusive = no clear call, values can overlap the other calls;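 note: yeast W303a lacking pdr1 and pdr3 grown in galactose medium; growth measured after three days at 30 °C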
DUSP3 inh: blocks human VHR1 dual specificity phosphatase. P51452. recombinant VHR phosphatase, pNPP absorbance. inhibition, % at 13.3 µM. hit rate 0.52% among 290,000. AID 1654; in the data active = inhibition above about 50%
Target sequence (P51452 whole entry, looked up): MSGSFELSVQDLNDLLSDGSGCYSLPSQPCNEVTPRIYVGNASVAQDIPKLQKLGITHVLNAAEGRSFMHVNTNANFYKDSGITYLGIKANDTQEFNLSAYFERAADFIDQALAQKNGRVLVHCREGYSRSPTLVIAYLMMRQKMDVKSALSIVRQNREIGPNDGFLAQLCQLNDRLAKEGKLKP
MazEF act: activators of E. coli MazEF toxin-antitoxin RNase; P0AE70; FAM/BHQ RNA-DNA oligo cleavage fluorescence, 5 h; activation, % at 20 µM; hit rate 0.32% among 350,000; AID 504720; in the data active = activation above about 50%
Target sequence (P0AE70 whole entry, looked up): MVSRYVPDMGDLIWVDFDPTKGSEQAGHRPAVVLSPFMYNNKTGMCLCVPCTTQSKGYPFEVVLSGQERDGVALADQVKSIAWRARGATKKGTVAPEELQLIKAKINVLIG
BJeLR viability: kills HRASV12-expressing BJeLR cells; inhibition, % (test concentration not listed); hit rate 0.17% among 300,000; BJeLR (HRASV12) viability, CellTiter-Glo ATP luminescence, 48 h; in the data active = inhibition above about 50%; inconclusive = no clear call, values can overlap the other calls
PrPC surface inh: reduces human prion protein on the cell surface | hit rate 0.43% among 370,000 | cell surface PrPC, TR-FRET read-out | inhibition, % at 13.8 µM | P04156; in the data active = inhibition above about 24%; note: 0% = median of the test wells and 100% = reference compound wells
Numbers without * were called inactive; ? = inconclusive; / = not tested or not shown; + = active, no number. A selection: hits, their analogues and other compounds. The true share with any hit is near 2.1%.

SMILES | PrP 5UTR inh | PfHsp40 yeast | DUSP3 inh | MazEF act | BJeLR viability | PrPC surface inh
CCOc1ccc(S(=O)(=O)NCC(=O)NC2CCCCC2)cc1 | -10 | 0 | / | -2 | / | -1
COc1ccccc1C(=O)Nc1ccnn1C1CCN(Cc2csc(C(C)=O)c2)CC1 | -13 | -1 | 17 | 7 | 4 | -1
O=C(CCC1CCCN(C(=O)c2cc(C3CC3)[nH]n2)C1)N1CCN(c2ccccn2)CC1 (stereo not drawn) | -24 | 1 | 52* | 7 | 2 | -4
Cc1ccc(NC2CCCN(C(=O)CCn3nccc3C)C2)cc1C (stereo not drawn) | -2 | -1 | 54* | -16 | 1 | 0
COC(=O)[C@H]1C[C@@]2(C)c3ccccc3N(S(=O)(=O)c3ccccc3)[C@H]2N1 | / | / | / | / | / | 4
O=C(NCCC1=CCCCC1)c1c(O)nc2ccccn2c1=O | -23 | 0 | 38 | 11 | 5 | 2
COc1cccc(/C=C/C(=O)NNC(=O)CCN2CCN(Cc3ccccc3)CC2)c1 | -17 | -2 | 27 | -2 | 3 | -4
Cc1nc2scc(-c3cccs3)c2c(=O)[nH]1 | -33 | -1 | 55* | 1 | 16 | -10
CCOc1ccc(/C=N/NC(=O)c2[nH]c3ccc(C)cc3c2C)cc1 | -13 | 1 | -5 | -4 | 6 | 11
COc1ccccc1CCn1cnc(Cc2ccccc2)c1C(C)C | / | / | / | / | / | 8
CC(C)Cc1ccc(CN2CCCC(NC(=O)CCN3CCCO3)C2)cc1 (stereo not drawn) | -5 | 2 | -3 | 3 | 5 | 3
Nc1cc(N)nc(SCC(=O)Nc2ccc3c(c2)OCO3)n1 | -20 | 0 | 53* | 6 | 1 | -5
CCN(CC)c1ccc(C=Nc2ccc(N(C)C)cc2)c(O)c1 | -25 | 0 | 35 | 532* | -1 | -23
Cc1cc(C)nc(SCc2cc(=O)c(OC(=O)c3ccc(Cl)c([N+](=O)[O-])c3)co2)n1 | -16 | 1 | -17 | 5 | -12 | -4
CC1(NC(=O)N2CCCCC2)CCS(=O)(=O)C1 (stereo not drawn) | -26 | 0 | -32 | 4 | 3 | 0
Cc1cccc(Nc2ccc(C(=O)O)cc2[N+](=O)[O-])c1C | -16 | -2 | 53* | -4 | 7 | -13
COC(=O)[C@@H]1[C@@H](C(=O)OC)C2(c3ccccc3-c3ccccc32)N(c2ccc(Cl)cc2)N1C#N | -1 | -1 | -5 | -9 | 33 | 23
CC(=O)Nc1cccc(NC(=O)Cc2cccs2)c1 | -7 | 1 | 18 | 9 | 9 | 0
Cc1cccc(C)c1N1C(=O)C2ON(c3ccccc3)C(c3ccncc3)C2C1=O (stereo not drawn) | -7 | 254* | 20 | -4 | -6 | 1
CN(C)CCCN(C(=O)c1ccc(S(=O)(=O)N(C)C2CCCCC2)cc1)c1nc2ccc(Br)cc2s1 | -10 | 0 | 6 | -7 | 6 | -11
CC(=O)C[C@@H]1OC[C@H](Cc2ccccc2)N1S(=O)(=O)c1ccc(C)cc1 | / | / | / | / | / | 5
N=C(N)c1ccc(N)cc1 | -11 | 67* | / | 1 | / | -2
N#Cc1c(N)n[nH]c1-c1cc2c([nH]1)CCCC2 | -24 | -1 | 18 | 4 | 3 | -4
Cc1cc(-c2csc(NC(=O)c3ccc(=O)[nH]c3)n2)c(C)n1Cc1ccco1 | -2 | -1 | 112* | -8 | -6 | 0
COc1cc2c(cc1OC)/C(=C/C(=O)c1ccc([N+](=O)[O-])c(C)c1)NCC2 | -3 | -1 | 9 | 74* | 12 | 5
SMILES | PrP 5UTR inh | PfHsp40 yeast | DUSP3 inh | MazEF act | BJeLR viability | PrPC surface inh
FC(F)(F)c1nc(SCc2ccc(Cl)cc2Cl)n[nH]1 | -12 | 299* | 17 | 5 | -3 | 8
Nc1nc(N2CCCCC2)nc(N2CCCCC2)n1 | -14 | 0 | 52* | 4 | 0 | -2
COc1ccc(C(CNC(=O)C2CCN(S(=O)(=O)c3ccc(F)cc3)CC2)N(C)C)cc1 (stereo not drawn) | -20 | -2 | -12 | + | 3 | 4
Cc1cccc(COC(=O)CCCNC(=O)c2ccc(Cl)cc2)c1 | -29 | 77* | / | 3 | / | 5
O=C(Cc1cccs1)Nc1cccc(-c2nc3cc4ccccc4cc3[nH]2)c1 | -127 | 77* | -1 | 56* | 16 | 4
Brc1nc(-c2ccccc2)nc(-c2ccccc2)c1Br | / | / | / | -11 | 51* | -1
COc1ccccc1Nc1n[nH]c(=S)s1 | -48 | 9 | 51* | -4 | 2 | -14
CCC(C)c1ccc(N2C(=O)NC(=O)/C(=C/c3cccn3CCOc3ccc(C)cc3)C2=O)cc1 (stereo not drawn) | -3 | 0 | 17 | 124* | 3 | 1
C=CCN1C(=O)C(=O)N(Cc2nc3ccccc3s2)C1=O | -43 | -1 | 24 | 8 | -1 | -6
Cn1c(=O)[nH]c2c(Br)nccc21 | / | / | / | / | / | 3
COc1ccc(CN2CCN(Cc3cc4ccccc4o3)CC2CCO)cc1C (stereo not drawn) | -33 | 0 | 59* | 0 | 0 | -4
COc1ccc(OCC(=O)N/N=C(\C)CC(=O)Nc2ccc(OC)cc2[N+](=O)[O-])cc1 | -15 | -1 | -9 | 5 | 0 | 6
N=C(N)c1ccc(OCCCCCOc2ccc(C(=N)N)cc2)cc1 | 0 | 112* | -3 | 12 | -3 | 0
COc1ccc2oc(C(=O)N(C)Cc3ccc4c(c3)OCCO4)c(C)c2c1 | -1 | -2 | / | -5 | -11 | 1
Cc1ccc(C)c(N2CCN(S(=O)(=O)c3ccc4c(c3)CC(=O)N4C)CC2)c1 | -15 | 2 | 13 | -7 | 9 | 6
CCn1nc(C)cc1C(=O)N1CCCC(C(=O)c2ccc3ccccc3c2)C1 (stereo not drawn) | -13 | -1 | 21 | 7 | -7 | 6
CC(=O)Nc1cccc(NC(=O)CSc2ccc(-c3ccccn3)nn2)c1 | -21 | 438* | 2 | 2 | -19 | 0
CCc1cc(-c2[nH]ncc2-c2ccc([N+](=O)[O-])cc2)c(O)cc1OC | -1 | 360* | 21 | -3 | 5 | /
C=C1C(=O)c2sccc2C(c2ccc(OC)c(OC)c2)C1COC(C)=O (stereo not drawn) | 5 | 5 | / | -34 | / | 96*
Cc1ccc(C2=CC(=O)CC(C)(C)C2=O)cc1 | / | / | / | / | / | 6
COc1ccc(-c2oc3ccccc3c2C#CC(C)(C)O)cc1 | -10 | 38* | / | -6 | / | 14
CCN1C(=S)SC(=O)C1=C1C=C(C)N(Cc2ccco2)C(C)=C1 | -72 | 3 | 10 | -9 | 7 | -18
